Results published in ChEMBL document CHEMBL2218924, “A broad activity screen in support of a chemogenomic map for kinase signalling research and drug discovery” (Biochem J, 2013).

What was measured:
[1] = molecular target: T1, Testis-specific serine/threonine-protein kinase 1 (Homo sapiens) (UniProt Q9BXA7); conditions: at 1 µM
T1 sequence (whole entry): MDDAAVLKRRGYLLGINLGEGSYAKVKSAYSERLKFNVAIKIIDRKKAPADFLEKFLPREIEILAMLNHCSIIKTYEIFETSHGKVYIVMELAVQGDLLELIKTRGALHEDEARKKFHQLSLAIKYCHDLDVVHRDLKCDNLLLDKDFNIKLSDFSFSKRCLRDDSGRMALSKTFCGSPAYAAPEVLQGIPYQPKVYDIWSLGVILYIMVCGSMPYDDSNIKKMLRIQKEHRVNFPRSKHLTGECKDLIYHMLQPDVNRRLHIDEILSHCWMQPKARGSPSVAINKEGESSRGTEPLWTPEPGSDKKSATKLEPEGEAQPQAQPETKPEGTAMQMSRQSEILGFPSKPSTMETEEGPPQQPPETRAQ

[2] = molecular target: T1, Testis-specific serine/threonine-protein kinase 1 (Homo sapiens); conditions: at 10 µM
[3] = molecular target: T2, Tyrosine-protein kinase Tec (Homo sapiens) (UniProt P42680); conditions: at 1 µM
T2 sequence (whole entry): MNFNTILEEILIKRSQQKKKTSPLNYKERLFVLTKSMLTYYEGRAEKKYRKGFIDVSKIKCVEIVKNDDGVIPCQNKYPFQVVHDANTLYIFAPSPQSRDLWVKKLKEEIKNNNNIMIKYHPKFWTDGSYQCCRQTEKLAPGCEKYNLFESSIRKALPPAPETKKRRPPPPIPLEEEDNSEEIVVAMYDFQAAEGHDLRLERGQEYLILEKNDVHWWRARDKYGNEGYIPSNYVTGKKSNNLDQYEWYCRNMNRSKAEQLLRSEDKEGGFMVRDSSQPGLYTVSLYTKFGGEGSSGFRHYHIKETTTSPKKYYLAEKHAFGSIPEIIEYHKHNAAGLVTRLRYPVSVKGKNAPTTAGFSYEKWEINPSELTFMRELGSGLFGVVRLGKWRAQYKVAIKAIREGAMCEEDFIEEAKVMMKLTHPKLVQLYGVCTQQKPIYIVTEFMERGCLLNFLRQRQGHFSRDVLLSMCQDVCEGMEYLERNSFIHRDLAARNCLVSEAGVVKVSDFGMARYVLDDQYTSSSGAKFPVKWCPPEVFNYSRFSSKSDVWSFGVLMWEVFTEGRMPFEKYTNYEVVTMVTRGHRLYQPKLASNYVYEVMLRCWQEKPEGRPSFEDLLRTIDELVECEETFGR

[4] = molecular target: T2, Tyrosine-protein kinase Tec (Homo sapiens); conditions: at 10 µM
[5] = molecular target: Angiopoietin-1 receptor (Homo sapiens) (UniProt Q02763); conditions: at 1 µM
[6] = molecular target: Angiopoietin-1 receptor (Homo sapiens) (UniProt Q02763); conditions: at 10 µM
[7] = molecular target: High affinity nerve growth factor receptor (Homo sapiens) (UniProt P04629); conditions: at 1 µM
[8] = molecular target: High affinity nerve growth factor receptor (Homo sapiens) (UniProt P04629); conditions: at 10 µM
[9] = molecular target: BDNF/NT-3 growth factors receptor (Homo sapiens) (UniProt Q16620); conditions: at 10 µM
[10] = molecular target: T3, Tyrosine-protein kinase TXK (Homo sapiens) (UniProt P42681); conditions: at 10 µM
T3 sequence (whole entry): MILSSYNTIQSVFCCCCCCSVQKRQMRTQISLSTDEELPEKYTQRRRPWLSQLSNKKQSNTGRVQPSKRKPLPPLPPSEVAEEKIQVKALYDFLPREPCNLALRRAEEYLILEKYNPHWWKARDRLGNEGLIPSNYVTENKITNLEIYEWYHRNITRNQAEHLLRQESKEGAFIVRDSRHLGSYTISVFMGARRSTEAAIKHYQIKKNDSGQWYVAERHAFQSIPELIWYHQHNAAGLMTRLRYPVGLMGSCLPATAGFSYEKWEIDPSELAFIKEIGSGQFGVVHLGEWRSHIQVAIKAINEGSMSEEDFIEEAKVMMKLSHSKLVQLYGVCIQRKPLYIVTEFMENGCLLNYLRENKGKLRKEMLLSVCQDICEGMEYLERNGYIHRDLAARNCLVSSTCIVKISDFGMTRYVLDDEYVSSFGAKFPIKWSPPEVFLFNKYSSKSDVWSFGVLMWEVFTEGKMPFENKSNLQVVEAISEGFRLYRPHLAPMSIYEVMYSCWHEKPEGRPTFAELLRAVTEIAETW

[11] = molecular target: T4, Serine/threonine-protein kinase ULK2 (Homo sapiens) (UniProt Q8IYT8); conditions: at 1 µM
T4 sequence (whole entry): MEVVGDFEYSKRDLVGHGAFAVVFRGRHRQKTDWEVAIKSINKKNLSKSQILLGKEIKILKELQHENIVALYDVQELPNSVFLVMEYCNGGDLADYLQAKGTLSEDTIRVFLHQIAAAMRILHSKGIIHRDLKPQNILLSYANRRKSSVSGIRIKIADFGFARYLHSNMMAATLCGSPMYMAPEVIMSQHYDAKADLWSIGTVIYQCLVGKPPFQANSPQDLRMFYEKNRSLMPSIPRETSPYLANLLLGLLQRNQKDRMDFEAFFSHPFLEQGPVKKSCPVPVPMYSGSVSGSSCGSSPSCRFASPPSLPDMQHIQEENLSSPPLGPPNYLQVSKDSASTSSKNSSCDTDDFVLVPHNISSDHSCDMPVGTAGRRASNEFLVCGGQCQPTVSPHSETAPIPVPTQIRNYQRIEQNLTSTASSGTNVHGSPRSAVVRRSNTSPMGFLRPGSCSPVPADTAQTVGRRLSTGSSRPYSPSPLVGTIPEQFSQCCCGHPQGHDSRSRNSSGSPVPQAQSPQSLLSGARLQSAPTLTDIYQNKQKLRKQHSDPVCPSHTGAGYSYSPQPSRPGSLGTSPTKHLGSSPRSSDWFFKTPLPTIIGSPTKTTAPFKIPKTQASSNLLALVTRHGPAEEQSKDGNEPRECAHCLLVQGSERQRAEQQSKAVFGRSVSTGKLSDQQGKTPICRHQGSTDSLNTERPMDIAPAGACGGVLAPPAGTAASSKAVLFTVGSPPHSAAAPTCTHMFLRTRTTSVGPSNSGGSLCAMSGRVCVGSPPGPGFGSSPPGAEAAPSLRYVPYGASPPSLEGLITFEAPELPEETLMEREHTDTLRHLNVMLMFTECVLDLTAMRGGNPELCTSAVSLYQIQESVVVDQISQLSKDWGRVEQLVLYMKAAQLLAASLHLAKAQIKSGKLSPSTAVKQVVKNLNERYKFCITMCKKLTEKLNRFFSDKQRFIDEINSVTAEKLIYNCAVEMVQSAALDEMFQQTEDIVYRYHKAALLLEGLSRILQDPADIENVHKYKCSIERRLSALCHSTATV

[12] = molecular target: T4, Serine/threonine-protein kinase ULK2 (Homo sapiens); conditions: at 10 µM
[13] = molecular target: T5, Serine/threonine-protein kinase ULK3 (Homo sapiens) (UniProt Q6PHR2); conditions: at 10 µM
T5 sequence (whole entry): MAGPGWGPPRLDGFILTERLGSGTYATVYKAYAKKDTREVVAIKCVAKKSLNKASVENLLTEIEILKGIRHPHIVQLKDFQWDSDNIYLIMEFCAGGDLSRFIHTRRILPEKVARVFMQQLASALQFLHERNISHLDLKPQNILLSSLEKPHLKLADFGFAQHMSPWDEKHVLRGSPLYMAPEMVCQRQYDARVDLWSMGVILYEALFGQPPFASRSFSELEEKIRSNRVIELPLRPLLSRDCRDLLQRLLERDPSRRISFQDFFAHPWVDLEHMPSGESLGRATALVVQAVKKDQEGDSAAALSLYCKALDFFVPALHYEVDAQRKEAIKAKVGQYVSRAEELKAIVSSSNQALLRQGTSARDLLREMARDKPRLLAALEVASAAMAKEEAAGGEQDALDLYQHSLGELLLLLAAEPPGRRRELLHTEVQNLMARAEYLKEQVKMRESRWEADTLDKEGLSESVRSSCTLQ

[14] = molecular target: Serine/threonine-protein kinase VRK2 (Homo sapiens) (UniProt Q86Y07); conditions: at 1 µM
[15] = molecular target: Serine/threonine-protein kinase VRK2 (Homo sapiens) (UniProt Q86Y07); conditions: at 10 µM
[16] = molecular target: T6, Testis-specific serine/threonine-protein kinase 2 (Homo sapiens) (UniProt Q96PF2); conditions: at 10 µM
T6 sequence (whole entry): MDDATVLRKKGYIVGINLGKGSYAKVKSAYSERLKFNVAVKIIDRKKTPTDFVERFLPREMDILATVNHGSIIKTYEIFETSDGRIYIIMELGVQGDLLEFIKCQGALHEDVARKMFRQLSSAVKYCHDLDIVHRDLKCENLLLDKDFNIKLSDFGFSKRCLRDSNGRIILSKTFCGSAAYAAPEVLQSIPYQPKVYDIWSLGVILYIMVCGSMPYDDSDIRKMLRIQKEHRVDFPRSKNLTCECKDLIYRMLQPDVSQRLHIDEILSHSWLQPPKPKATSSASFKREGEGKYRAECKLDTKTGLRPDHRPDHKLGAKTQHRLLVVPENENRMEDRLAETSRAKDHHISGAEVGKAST

[17] = molecular target: BDNF/NT-3 growth factors receptor (Homo sapiens) (UniProt Q16620); conditions: at 1 µM
[18] = molecular target: T3, Tyrosine-protein kinase TXK (Homo sapiens); conditions: at 1 µM
[19] = molecular target: T5, Serine/threonine-protein kinase ULK3 (Homo sapiens); conditions: at 1 µM
[20] = molecular target: Serine/threonine-protein kinase WNK2 (Homo sapiens) (UniProt Q9Y3S1); conditions: at 1 µM;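 also: residual WNK2 kinase activity expressed as percent of uninhibited control, assayed in MOPS buffer at pH 7.0 containing EDTA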
Chain of Serine/threonine-protein kinase WNK2 (Homo sapiens) (Q9Y3S1 whole entry): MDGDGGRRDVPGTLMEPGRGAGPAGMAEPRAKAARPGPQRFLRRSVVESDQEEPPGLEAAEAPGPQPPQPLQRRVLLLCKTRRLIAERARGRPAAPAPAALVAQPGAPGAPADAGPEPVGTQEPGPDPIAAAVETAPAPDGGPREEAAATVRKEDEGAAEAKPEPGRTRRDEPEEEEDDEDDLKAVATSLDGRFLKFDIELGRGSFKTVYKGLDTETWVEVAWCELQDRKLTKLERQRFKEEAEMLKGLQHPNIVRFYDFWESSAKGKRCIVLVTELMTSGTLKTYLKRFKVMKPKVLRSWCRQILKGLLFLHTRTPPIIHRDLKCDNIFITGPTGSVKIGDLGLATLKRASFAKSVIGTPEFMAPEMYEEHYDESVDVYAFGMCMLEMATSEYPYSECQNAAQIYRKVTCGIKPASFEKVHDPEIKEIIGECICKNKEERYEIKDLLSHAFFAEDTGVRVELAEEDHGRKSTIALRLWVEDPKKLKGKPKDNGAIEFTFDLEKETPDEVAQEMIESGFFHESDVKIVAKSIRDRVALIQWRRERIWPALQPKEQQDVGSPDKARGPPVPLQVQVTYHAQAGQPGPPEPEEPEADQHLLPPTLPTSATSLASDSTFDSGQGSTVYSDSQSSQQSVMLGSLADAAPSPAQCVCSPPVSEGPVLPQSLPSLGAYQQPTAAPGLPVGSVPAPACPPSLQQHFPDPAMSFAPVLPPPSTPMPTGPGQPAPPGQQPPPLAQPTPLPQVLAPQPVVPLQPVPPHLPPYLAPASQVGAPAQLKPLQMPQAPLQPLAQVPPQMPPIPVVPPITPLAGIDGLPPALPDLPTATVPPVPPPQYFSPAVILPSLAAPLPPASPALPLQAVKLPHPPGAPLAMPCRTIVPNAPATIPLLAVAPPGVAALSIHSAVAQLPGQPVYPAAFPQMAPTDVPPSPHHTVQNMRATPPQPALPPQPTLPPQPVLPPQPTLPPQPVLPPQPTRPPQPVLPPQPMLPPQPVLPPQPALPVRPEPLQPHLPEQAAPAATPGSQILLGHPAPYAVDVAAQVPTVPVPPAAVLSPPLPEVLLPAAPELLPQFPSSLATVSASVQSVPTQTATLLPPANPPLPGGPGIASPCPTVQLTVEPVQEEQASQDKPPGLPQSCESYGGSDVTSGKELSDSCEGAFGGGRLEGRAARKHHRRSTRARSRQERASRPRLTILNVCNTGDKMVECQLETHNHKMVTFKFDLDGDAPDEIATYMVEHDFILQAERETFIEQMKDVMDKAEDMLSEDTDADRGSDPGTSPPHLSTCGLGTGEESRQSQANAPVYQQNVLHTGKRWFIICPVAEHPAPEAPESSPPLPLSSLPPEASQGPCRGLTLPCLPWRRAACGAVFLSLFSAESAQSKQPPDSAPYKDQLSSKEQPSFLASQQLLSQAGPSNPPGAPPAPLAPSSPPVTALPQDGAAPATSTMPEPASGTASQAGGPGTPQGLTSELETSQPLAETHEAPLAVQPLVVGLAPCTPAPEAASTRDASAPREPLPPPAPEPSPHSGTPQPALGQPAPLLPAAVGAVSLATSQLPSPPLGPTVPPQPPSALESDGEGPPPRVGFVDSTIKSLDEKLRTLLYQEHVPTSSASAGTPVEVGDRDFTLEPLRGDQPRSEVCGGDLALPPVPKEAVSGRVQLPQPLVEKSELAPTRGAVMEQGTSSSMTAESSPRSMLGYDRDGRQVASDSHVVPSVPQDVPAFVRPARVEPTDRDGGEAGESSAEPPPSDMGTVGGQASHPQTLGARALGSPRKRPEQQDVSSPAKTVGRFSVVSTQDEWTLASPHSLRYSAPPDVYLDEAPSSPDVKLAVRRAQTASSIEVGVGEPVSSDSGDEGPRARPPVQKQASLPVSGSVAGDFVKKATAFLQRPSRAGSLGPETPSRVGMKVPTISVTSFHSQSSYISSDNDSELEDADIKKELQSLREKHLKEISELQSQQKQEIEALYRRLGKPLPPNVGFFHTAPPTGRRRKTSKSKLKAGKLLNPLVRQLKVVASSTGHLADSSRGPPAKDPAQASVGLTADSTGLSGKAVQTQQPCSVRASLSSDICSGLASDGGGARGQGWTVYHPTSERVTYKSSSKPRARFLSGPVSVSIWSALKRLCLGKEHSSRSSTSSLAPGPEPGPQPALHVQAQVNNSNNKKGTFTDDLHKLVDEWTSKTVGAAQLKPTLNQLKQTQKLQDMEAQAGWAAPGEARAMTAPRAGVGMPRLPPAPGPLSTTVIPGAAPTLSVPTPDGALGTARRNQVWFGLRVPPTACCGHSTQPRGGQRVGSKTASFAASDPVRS

Chain of Serine/threonine-protein kinase VRK2 (Homo sapiens) (Q86Y07 whole entry): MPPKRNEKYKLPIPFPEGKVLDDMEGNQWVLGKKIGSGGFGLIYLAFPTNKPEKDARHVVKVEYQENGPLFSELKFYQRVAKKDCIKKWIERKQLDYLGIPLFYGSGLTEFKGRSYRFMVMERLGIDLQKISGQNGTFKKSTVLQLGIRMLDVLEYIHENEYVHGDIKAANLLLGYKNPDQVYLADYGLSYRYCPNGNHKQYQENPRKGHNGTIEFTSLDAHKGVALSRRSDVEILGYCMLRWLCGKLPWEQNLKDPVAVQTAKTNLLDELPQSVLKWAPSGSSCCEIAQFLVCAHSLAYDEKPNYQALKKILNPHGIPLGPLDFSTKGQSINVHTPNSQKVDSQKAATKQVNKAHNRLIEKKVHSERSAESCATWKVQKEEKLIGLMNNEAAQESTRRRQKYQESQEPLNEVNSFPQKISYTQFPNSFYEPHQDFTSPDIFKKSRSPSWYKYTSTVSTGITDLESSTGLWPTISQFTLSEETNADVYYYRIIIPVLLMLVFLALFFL
Chain of High affinity nerve growth factor receptor (Homo sapiens) (P04629 33-796 limits assumed): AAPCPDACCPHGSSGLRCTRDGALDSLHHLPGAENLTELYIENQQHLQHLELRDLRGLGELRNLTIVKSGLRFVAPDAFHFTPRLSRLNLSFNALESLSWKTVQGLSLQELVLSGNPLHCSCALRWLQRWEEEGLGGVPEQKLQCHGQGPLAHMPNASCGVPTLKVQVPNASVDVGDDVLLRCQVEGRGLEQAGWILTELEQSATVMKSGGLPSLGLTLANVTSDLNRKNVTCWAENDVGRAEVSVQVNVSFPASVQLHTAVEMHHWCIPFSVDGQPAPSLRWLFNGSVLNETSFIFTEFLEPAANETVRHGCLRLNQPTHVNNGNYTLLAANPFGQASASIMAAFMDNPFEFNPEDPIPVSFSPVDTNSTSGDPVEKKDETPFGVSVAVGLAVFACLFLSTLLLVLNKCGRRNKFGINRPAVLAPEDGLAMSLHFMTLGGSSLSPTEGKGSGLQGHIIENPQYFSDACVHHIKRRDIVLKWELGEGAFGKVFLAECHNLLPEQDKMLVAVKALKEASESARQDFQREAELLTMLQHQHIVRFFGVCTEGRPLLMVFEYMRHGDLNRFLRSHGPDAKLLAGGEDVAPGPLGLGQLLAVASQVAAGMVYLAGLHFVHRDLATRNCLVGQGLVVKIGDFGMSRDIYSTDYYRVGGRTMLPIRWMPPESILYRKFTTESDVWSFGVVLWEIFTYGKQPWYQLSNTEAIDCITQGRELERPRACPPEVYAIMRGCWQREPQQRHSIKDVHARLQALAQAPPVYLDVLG
Chain of Angiopoietin-1 receptor (Homo sapiens) (Q02763 whole entry): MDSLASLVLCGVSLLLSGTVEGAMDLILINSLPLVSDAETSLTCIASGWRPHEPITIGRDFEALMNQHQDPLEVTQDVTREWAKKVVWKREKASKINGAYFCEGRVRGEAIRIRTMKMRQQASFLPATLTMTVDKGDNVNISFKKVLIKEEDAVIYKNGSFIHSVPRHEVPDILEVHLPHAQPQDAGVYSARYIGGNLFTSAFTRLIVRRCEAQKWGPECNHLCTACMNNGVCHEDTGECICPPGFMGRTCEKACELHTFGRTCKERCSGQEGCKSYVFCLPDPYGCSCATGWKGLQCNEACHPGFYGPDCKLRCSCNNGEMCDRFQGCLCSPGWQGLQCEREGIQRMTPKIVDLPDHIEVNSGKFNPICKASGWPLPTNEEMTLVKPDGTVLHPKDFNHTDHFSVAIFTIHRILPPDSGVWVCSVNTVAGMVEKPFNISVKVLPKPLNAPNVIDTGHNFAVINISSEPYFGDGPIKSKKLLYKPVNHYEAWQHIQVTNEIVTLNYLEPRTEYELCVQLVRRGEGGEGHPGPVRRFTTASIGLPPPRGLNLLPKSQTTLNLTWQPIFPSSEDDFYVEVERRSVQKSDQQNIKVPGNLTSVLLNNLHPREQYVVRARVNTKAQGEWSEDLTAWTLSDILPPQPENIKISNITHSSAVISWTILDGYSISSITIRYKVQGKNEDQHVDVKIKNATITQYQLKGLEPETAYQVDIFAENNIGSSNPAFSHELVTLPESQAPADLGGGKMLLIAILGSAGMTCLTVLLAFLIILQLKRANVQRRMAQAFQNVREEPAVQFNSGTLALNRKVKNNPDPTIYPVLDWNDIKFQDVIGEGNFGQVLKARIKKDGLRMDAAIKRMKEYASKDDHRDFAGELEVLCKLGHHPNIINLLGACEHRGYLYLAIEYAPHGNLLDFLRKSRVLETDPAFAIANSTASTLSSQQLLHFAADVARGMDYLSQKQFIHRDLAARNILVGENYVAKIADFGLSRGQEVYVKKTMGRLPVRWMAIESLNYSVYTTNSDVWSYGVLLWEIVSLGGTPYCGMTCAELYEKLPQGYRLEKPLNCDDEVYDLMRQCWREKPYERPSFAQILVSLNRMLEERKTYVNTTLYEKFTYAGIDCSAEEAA

| SMILES | residual activity [1] [%] | residual activity [2] [%] | residual activity [3] [%] | residual activity [4] [%] | residual activity [5] [%] | residual activity [6] [%] | residual activity [7] [%] | residual activity [8] [%] | residual activity [9] [%] | residual activity [10] [%] | residual activity [11] [%] | residual activity [12] [%] | residual activity [13] [%] | residual activity [14] | residual activity [15] [%] | residual activity [16] [%] | residual activity [17] [%] | residual activity [18] [%] | residual activity [19] [%] | residual activity [20] |
| --- | --- | --- | --- | --- | --- | --- | --- | --- | --- | --- | --- | --- | --- | --- | --- | --- | --- | --- | --- | --- |
| Nc1ncnc2c1cnn2-c1ccccc1 | 92 | 87 | 99 | 90 | 73 | 102 | 91 | 83 | 97 | 78 | 101 | 98 | 91 | 102% (inactive) | 90 |  |  |  |  |  |
| CCOC(=O)c1c(C)[nH]c(/C=C2\C(=O)Nc3ccccc32)c1C | 93 | 83 | 88 | 92 |  |  | 13 | 32 | 45 | 91 |  |  | 70 |  |  | 97 | 73 | 97 | 76 |  |
| c1ccc(-c2cnc(Nc3ccc(OCCN4CCCC4)cc3)s2)cc1 | 100 | 78 |  |  | 114 | 60 | 24 | 3 | 3 | 60 | 59 | 16 |  |  |  | 74 | 45 |  |  | 123% (inactive) |
| NC(=O)Nc1sc(-c2ccc(F)cc2)cc1C(N)=O | 62 | 27 |  |  | 82 | 21 |  |  | 2 |  | 86 | 36 | 24 | 95% (inactive) | 52 | 54 | 27 |  | 69 |  |
| O=C1Nc2ccc(Cl)cc2/C1=C/c1cc(Cl)c(O)c(Cl)c1 | 95 | 78 | 89 | 70 | 75 | 51 | -1 | 2 | 3 | 80 |  |  | 47 | 110% (inactive) | 92 | 57 | 38 | 93 | 89 |  |
| CC(C)(C)n1nc(Cc2cccc3ccccc23)c2c(N)ncnc21 | 96 | 90 | 53 | 10 | 71 | 28 | 80 | 17 | 24 | 7 | 106 | 95 | 90 | 92% (inactive) | 68 |  | 45 | 43 | 109 | 98% (inactive) |
| NCCNc1ncc(C(N)=O)c(Nc2cccc(C(F)(F)F)c2)n1 | 56 | 10 |  |  | 100 | 49 |  |  | 29 | 61 |  |  | 24 |  | 43 |  | 47 |  | 82 | 111% (inactive) |
| O=c1cc(N2CCNCC2)oc2c(-c3ccccc3)cccc12 | 101 | 93 |  | 80 | 69 | 78 |  |  |  | 98 | 100 | 95 | 92 | 95% (inactive) | 90 | 82 |  |  | 101 |  |
| CN(C)S(=O)(=O)c1ccc2c(c1)/C(=C/c1cc3c([nH]1)CCCC3)C(=O)N2 | 91 | 73 | 86 | 80 | 45 | 51 | -2 | -1 | 1 | 90 | 38 | 13 | 6 |  | 91 |  | 4 | 92 | 11 | 94% (inactive) |
| CCCC(=O)Oc1ccc2[nH]c(C(=O)c3cc4ccccc4[nH]3)cc2c1 | 93 | 82 | 85 | 94 | 78 | 49 | 87 | 87 | 13 | 82 | 103 | 97 | 85 | 105% (inactive) | 84 | 96 |  | 102 | 105 |  |
| O=S(=O)(NCCNC/C=C/c1ccc(Br)cc1)c1cccc2cnccc12 | 100 | 67 |  |  |  | 69 |  | 78 |  | 61 |  |  |  |  |  |  |  | 74 |  |  |
| Cn1c2ccccc2c2c3c(c4c5ccccc5n(CCC#N)c4c21)CNC3=O | 12 | 10 | 4 | 9 |  |  | 0 | -1 | -12 | 8 | 99 |  | 16 | 97% (inactive) |  | 40 | 44 | 8 | 39 | 97% (inactive) |
| CC(C)c1nn(-c2c(Cl)cccc2Cl)c2nc(Cc3ccc(OCCO)cc3)[nH]c(=O)c12 | 91 | 94 | 90 | 85 |  | 86 | 87 | 74 | 79 | 99 | 81 | 49 | 45 | 100% (inactive) | 96 | 79 |  | 96 | 84 | 108% (inactive) |
